The list is not random: actives were taken first. Their share in the collection is about 3%.
HBB splice mod: qHTS Assay for Modulators of Hemoglobin Beta Chain Splicing. HBB splicing reporter cell assay, activation; EGFP reporter with mutant IVS2-654 intron; response scale: normalised to 500 nM splice-correcting PNA. Potency, µM (highest dose often 46.1 µM), most hits filed as activators. 65,000 compounds, 0.06% hits. AID 925, 2007
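HeLa cells stably expressing EGFP interrupted by mutant beta-globin intron 2 (IVS2-654), 500/well in 2% FCS. Treated with compound for 2 days at 37C. Splicing correction scored as total well GFP intensity (488 nm excitation, 500-520 nm emission); 500 nM antisense PNA served as control.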
ERK AVP inh: qHTS Assay for Inhibitors of the ERK Signaling Pathway using a Homogeneous Screening Assay | HEK293-V1b, vasopressin-stimulated pERK AlphaScreen | Potency, µM (top dose mostly 57.5 µM), actives largely listed as inhibitors | 72,000 compounds, 0.99% hits | AID 995, 2007; note: nearly all actives have a fitted effect of over 55% in size
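V1b-HEK293 cells; cpd 30 min 37C; 25 nM vasopressin 5 min; lyse 10 min; AlphaScreen beads 5 hr RT. Normalized to DMSO basal and 25 nM vasopressin; AC50 by Hill fit.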
Epigenetic mod: qHTS Assay for Epigenetic Modulators; mouse C127i GFP locus derepression, cytometry, 30 h; Potency, µM (doses to about 46.1 µM); 68,000 compounds, 0.09% hits; AID 597, 2007
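Derepression screen: silenced CMV-GFP reporter in murine C127i cells, 30 h compound incubation at 37 C, washed cells imaged by laser-scanning cytometer to enumerate GFP-expressing objects of 20 to 120 um.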
Hsp90 Hop PPI: qHTS Assay for Disrupters of an Hsp90 Co-Chaperone Interaction; 71,000 compounds, 0.44% hits; AID 595, 2007; AlphaScreen TPR2A-His6 binding biotin-Hsp90 C-terminal peptide; Potency, µM (top dose mostly 57 µM); active = well fitted curve in either direction with a large enough effect; inconclusive = small, poorly fitted or top-dose-only effect, or another doubt
Tau fil binding: qHTS Assay for Tau Filament Binding. Microtubule-associated protein tau (Homo sapiens), P10636. recombinant tau filaments, thioflavin S fluorescence, 15 h; filaments grown with octadecylsulfate alongside compound. Potency, µM (doses to about 57.1 µM). 71,000 compounds, 2% hits;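 note: actives lower thioflavin S fluorescence by blocking filaments or displacing dye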
Target sequence (P10636 whole entry, looked up): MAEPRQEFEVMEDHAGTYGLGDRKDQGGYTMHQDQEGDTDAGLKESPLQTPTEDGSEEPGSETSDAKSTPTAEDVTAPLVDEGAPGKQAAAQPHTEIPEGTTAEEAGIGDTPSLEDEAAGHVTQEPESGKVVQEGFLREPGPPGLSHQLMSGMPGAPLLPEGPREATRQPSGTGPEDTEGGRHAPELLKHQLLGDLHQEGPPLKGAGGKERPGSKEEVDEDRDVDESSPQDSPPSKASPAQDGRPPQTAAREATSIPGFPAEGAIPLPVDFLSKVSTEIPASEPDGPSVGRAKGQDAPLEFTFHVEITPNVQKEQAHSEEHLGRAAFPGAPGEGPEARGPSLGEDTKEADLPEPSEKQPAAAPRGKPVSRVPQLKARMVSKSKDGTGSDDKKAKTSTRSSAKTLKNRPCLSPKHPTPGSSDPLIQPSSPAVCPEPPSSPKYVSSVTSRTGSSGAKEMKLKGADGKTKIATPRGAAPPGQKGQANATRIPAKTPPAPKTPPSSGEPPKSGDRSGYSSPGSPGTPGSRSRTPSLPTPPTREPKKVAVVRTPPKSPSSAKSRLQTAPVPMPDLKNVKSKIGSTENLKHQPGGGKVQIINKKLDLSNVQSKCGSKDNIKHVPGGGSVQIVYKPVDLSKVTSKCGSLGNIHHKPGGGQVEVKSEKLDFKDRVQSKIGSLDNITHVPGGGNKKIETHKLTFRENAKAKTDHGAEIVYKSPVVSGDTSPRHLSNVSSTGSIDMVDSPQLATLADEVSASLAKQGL
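Read-out: ThS fluorescence, 450 nm excitation/510 nm emission; lower signal marks blocked filament formation or displaced dye. Tau at 1 uM with 30 uM ODS, 10 uM ThS, 5 mM DTT, 100 mM NaCl, 10 mM HEPES pH 7.4; 15 h, 37 C.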
UbGFP stabilizer: Ubiquitin-GFP Assay | Ubiquitin-GFP reporter cells, proteasome inhibition, GFP fluorescence; response scale: untreated = 0%, 10 µM MG-132 = 100% | AID 526, 2006 | Potency, µM (top dose mostly 45.9 µM), usual class: activators | 67,000 tested, under 10 active; active = well fitted activation curve with a large enough effect, not every such curve was filed as active; inconclusive = small, poorly fitted or top-dose-only effect, or another doubt; inactive = no such curve, though single readings can be large or run the other way
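GFP accumulation read-out: laser plate cytometry counting ubiquitin(G76V)-GFP-expressing U2OS cells after 4 hr compound exposure at 37 °C. Titrations spanned 46 uM to 2.9 nM; 0% = basal, 100% = 10 uM MG-132; concentration-response curves fitted.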
Large screens that a line does not name were inactive; ! = repeats disagree. Unless noted, calls come from the whole dose curve; as a rule, active = well fitted curve in the direction sought with a large enough effect; inconclusive = small, poorly fitted or top-dose-only effect, or another doubt; inactive = no such curve, though single readings can be large; an effect the other way counts as inactive or inconclusive.

S=C(c1ccc(-c2ccccc2Cl)o1)N1CCOCC1	ERK AVP inh 25.1µM, Tau fil binding 15.8µM
Cc1ccc2oc3c(c(=O)c2c1)C(c1cccc(Cl)c1)N(CCCN1CCOCC1)C3=O (stereo unspecified)	Tau fil binding 13µM (no result: ERK AVP inh, Epigenetic mod)
CC(C)Oc1ccccc1C1CC(=O)Nc2cc3c(cc21)OCCO3 (stereo unspecified)	ERK AVP inh 16µM
O=C(OCC1OC(OC(=O)c2cc(O)c(O)c(OC(=O)c3cc(O)c(O)c(O)c3)c2)[C@@H](OC(=O)c2cc(O)c(O)c(OC(=O)c3cc(O)c(O)c(O)c3)c2)C(OC(=O)c2cc(O)c(O)c(OC(=O)c3cc(O)c(O)c(O)c3)c2)C1OC(=O)c1cc(O)c(O)c(OC(=O)c2cc(O)c(O)c(O)c2)c1)c1cc(O)c(O)c(OC(=O)c2cc(O)c(O)c(O)c2)c1 (stereo partly specified)	ERK AVP inh 13µM (no result: HBB splice mod, Epigenetic mod, Hsp90 Hop PPI, Tau fil binding, UbGFP stabilizer)
COc1ccc(C(=O)Nc2ccc(-c3ccc(C)o3)cc2)cc1S(=O)(=O)N1CCOCC1	ERK AVP inh 2µM
Cc1cc(C)c2nc3s/c(=C/c4ccc5c(c4)n(C)c(=O)n5C)c(=O)n3c2c1	Tau fil binding 25µM
CCNc1ncc2nc(-c3ccc(F)cc3)c(=O)n(-c3ccc(OC)cc3)c2n1	HBB splice mod inconclusive
N[C@H](CCCC(=O)O)C(=O)O	none
CC(=O)[C@]1(O)CC[C@@H]2[C@H]3C[C@@H](C)C4=CC(=O)CC[C@@]4(C)[C@H]3[C@@H](O)C[C@]21C	none
C=Cc1c(C)/c2[n-]/c1=C\c1[n-]c(c(CC)c1C)/C=c1\[n-]c3c(c1C)C(=O)C(C(=O)[O-])C=3c1[n-]c(c(C)c1CCC(=O)[O-])\C=2.[Cu].[Na+].[Na+] (stereo unspecified)	none (no result: HBB splice mod, Epigenetic mod, Hsp90 Hop PPI, Tau fil binding, UbGFP stabilizer)
C[N+](C)(C)c1ncnc2c1ncn2[C@@H]1C[C@H](O)[C@@H](CO)O1	none
CCOC(=O)N1CCN(c2cc(NCCC(=O)O)c3c4c(onc24)-c2ccccc2C3=O)CC1	Hsp90 Hop PPI inconclusive, Tau fil binding 13µM
Cc1ccc(C(=O)Nc2ccc3c(c2)OCO3)o1	Tau fil binding 20µM
N#C/C(=C(\O)C(=O)O)c1ccc(-c2cccc3ccccc23)cc1	none
O=S(=O)(O)c1cc(O)c2c(O)c(N=Nc3cccc4ccccc34)c(S(=O)(=O)O)cc2c1	ERK AVP inh inconclusive, Hsp90 Hop PPI inconclusive, Tau fil binding inconclusive
Nc1c(C(=O)NCc2ccco2)sc2nc3c(cc12)C(=O)CCC3	ERK AVP inh inconclusive, Tau fil binding 20µM
O=c1cnnc(SCCc2ccccc2)[nH]1	ERK AVP inh inconclusive, Epigenetic mod inconclusive, Tau fil binding 7.94µM
O=C1SC(SCc2ccccc2)=N/C1=C\c1ccco1	Tau fil binding inconclusive
Nc1ccn([C@@H]2O[C@H](COC(=O)C34CC5CC(CC(C5)C3)C4)[C@@H](O)[C@@H]2O)c(=O)n1	none
CCNc1ncc2ncc(=O)n(Cc3cccs3)c2n1	none
O=C(/C=C/c1ccc(O)cc1)c1ccccc1O	ERK AVP inh 4µM (no result: HBB splice mod, Epigenetic mod, Hsp90 Hop PPI, Tau fil binding, UbGFP stabilizer)
COc1ccc(CNc2cc(-c3ccccc3Cl)ncn2)c(OC)c1	ERK AVP inh 16µM
CCN1C(=O)c2cccc3c(S(=O)(=O)Nc4ncccc4C)ccc1c23	ERK AVP inh 25µM
CCNc1ncc2nc(-c3cccs3)c(=O)n(-c3ccccc3)c2n1	HBB splice mod 13µM, UbGFP stabilizer inconclusive
Cc1nnc(NC(=O)c2ccco2)s1	none (no result: ERK AVP inh, Epigenetic mod)
CCOC(=O)C1=C(C)NC(=O)NC1C (stereo unspecified)	none
CSC1=N/C(=C\c2ccc(C)o2)C(=O)S1	Tau fil binding inconclusive
c1ccc(B2OC[C@@H]3OB(c4ccccc4)O[C@H]([C@@H]4COB(c5ccccc5)O4)[C@@H]3O2)cc1	none
Cc1ccc(C(=O)OCc2cc3ccccc3[nH]c2=O)cc1	none
COc1ccc(-n2nc3cc(C)c(N)c(Br)c3n2)cc1	ERK AVP inh 32µM, Tau fil binding 20µM
Cc1ccccc1-c1nc2cc(N)ccc2o1	none
OCCN1CCN(C(c2cccs2)c2ccc3cccnc3c2O)CC1 (stereo unspecified)	ERK AVP inh inconclusive, Hsp90 Hop PPI 32µM, Tau fil binding 6.3µM
CC(C)(C)C(=O)[C@H]([C@@H](c1ccccc1)N1CCOCC1)N1CCOCC1	none
Cn1c(C(=O)N2CCCC(C(=O)NCCCSC3CCCCC3)C2)cc2sccc21 (stereo unspecified)	ERK AVP inh 15.8µM
O=C(O)c1cccc(N=Nc2c(S(=O)(=O)O)ccc3c2C(=O)c2ccccc2C3=O)c1O	Tau fil binding 3.16µM
COc1cccc(Nc2ncc3nc(-c4cccs4)c(=O)n(Cc4cccs4)c3n2)c1	HBB splice mod 13µM
CCN(CC)c1ccc(NC(=O)c2nc3nc(C)cc(C(F)F)n3n2)cc1	Tau fil binding 15.8µM
CCOC(=O)c1c(C)oc2c1c(C(c1ccncc1)N1CCOCC1)c(O)c1ccccc12 (stereo unspecified)	Epigenetic mod inconclusive, Tau fil binding 12.6µM
COc1cc([C@H]2c3cc4c(cc3[C@@H](O[C@H]3O[C@H]5CO[C@@H](C)O[C@H]5[C@@H](O)[C@@H]3O)[C@@H]3COC(=O)[C@H]23)OCO4)cc(OC)c1O	none
CCn1c2ccccc2c2cc(Nc3cc(C)nc4ncnn34)ccc21	ERK AVP inh 25µM
COc1cc(/C=C(/C#N)c2ccc(F)cc2)ccc1OCc1ccc(C(=O)O)o1	none
OCC(CO)(CBr)CBr	none (no result: Epigenetic mod, UbGFP stabilizer)
N#C[C@H](c1ccccc1)N1CCCN([C@@H](C#N)c2ccccc2)C1c1ccccc1O (stereo partly specified)	none
O=C(COC(=O)c1ccccc1)NCc1ccco1	none
CCN(CC)CCCCn1c(-c2ccccc2)nc2c(NCCOC)nc(C)nc21	none (no result: Epigenetic mod)
Nc1c(S(N)(=O)=O)cc(S(N)(=O)=O)cc1S(N)(=O)=O	none
c1ccc2c(c1)nnn1c3ccccc3nc21	Tau fil binding 7.9µM
COCCCn1c(=N)c(C(=O)NCc2ccc3c(c2)OCO3)cc2c(=O)n3ccccc3nc21	Tau fil binding 10µM
N#CC(=C1CCCC1)c1nc(-c2ccccc2O)cs1	Tau fil binding 12.6µM
CCN1C(=C2C(=O)c3ccccc3C2=O)C=Cc2ccccc21	Tau fil binding 13µM
COCCCn1c(=N)c(C(=O)NCc2ccc3c(c2)OCO3)cc2c(=O)n3cccc(C)c3nc21	Epigenetic mod inconclusive, Tau fil binding 3.2µM
CC(=O)CC(=O)Nc1ccccc1	none (no result: Epigenetic mod, UbGFP stabilizer)
CCCSC1=N/C(=C\C=C\c2ccco2)C(=O)S1	Tau fil binding 2µM
Cc1nc(N)sc1-c1csc(Nc2ccc(Cl)cn2)n1	Tau fil binding 16µM
COc1ccc(NC2c3ncccc3C(=O)N2Cc2ccccc2)c(OC)c1 (stereo unspecified)	Tau fil binding 16µM
C=CCn1c(NC(=O)c2ccccc2Cl)c(C#N)c2nc3ccccc3nc21	HBB splice mod inconclusive
N=C(N)c1ccc(/C=C\c2ccc(C(=N)N)cc2)cc1	none
COc1ccc(-c2nn3c(-c4ccco4)nnc3s2)cc1OC	ERK AVP inh 25µM

High-throughput results: PubChem BioAssay, National Center for Advancing Translational Sciences (NCATS)
